Calls of active or inactive are those of the source.
How the values were obtained:
[1] = binders of probe aFSTL3 on microarray, primary screen, stem cell growth factor project, biochemical, small-molecule microarray, fluorescence 635/667 (AID 1064); details: higher = more signal;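 further: measures binding of the biotinylated anti-FSTL3 antibody to printed compounds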
[2] = binders from COS7 lysate, DM2A8 probe, primary screen, torsin A project, cell lysate, small-molecule microarray, fluorescence 635/667 (AID 1065); details: higher = more signal, COS7 lysate expressing mutant human TOR1A
[3] = binders of probe aFGF2 on microarray, primary screen, stem cell growth factor project, biochemical, small-molecule microarray, fluorescence 635/667 (AID 1067); details: higher = more signal;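 further: measures binding of biotinylated aFGF2 protein to printed compounds on slides; z-score merges feature fluorescence and signal-to-noise across triplicate slides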
[4] = binders of probe aFGF10 on microarray, primary screen, stem cell growth factor project, biochemical, small-molecule microarray, fluorescence 635/667 (AID 1071); details: higher = more signal;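 further: score merges 667 nm spot intensity and signal to noise from triplicate slides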
[5] = target: Neurogenic locus notch homolog protein 2 (Homo sapiens) (UniProt Q04721); experiment: Notch2 binders on small-molecule microarrays, primary screen, biochemical, small-molecule microarray, 635 nm fluorescence, stem cell growth factors (AID 1073); details: Notch2 binding, higher = more signal
Chain of Neurogenic locus notch homolog protein 2 (Homo sapiens) (Q04721 whole entry, looked up, canonical isoform): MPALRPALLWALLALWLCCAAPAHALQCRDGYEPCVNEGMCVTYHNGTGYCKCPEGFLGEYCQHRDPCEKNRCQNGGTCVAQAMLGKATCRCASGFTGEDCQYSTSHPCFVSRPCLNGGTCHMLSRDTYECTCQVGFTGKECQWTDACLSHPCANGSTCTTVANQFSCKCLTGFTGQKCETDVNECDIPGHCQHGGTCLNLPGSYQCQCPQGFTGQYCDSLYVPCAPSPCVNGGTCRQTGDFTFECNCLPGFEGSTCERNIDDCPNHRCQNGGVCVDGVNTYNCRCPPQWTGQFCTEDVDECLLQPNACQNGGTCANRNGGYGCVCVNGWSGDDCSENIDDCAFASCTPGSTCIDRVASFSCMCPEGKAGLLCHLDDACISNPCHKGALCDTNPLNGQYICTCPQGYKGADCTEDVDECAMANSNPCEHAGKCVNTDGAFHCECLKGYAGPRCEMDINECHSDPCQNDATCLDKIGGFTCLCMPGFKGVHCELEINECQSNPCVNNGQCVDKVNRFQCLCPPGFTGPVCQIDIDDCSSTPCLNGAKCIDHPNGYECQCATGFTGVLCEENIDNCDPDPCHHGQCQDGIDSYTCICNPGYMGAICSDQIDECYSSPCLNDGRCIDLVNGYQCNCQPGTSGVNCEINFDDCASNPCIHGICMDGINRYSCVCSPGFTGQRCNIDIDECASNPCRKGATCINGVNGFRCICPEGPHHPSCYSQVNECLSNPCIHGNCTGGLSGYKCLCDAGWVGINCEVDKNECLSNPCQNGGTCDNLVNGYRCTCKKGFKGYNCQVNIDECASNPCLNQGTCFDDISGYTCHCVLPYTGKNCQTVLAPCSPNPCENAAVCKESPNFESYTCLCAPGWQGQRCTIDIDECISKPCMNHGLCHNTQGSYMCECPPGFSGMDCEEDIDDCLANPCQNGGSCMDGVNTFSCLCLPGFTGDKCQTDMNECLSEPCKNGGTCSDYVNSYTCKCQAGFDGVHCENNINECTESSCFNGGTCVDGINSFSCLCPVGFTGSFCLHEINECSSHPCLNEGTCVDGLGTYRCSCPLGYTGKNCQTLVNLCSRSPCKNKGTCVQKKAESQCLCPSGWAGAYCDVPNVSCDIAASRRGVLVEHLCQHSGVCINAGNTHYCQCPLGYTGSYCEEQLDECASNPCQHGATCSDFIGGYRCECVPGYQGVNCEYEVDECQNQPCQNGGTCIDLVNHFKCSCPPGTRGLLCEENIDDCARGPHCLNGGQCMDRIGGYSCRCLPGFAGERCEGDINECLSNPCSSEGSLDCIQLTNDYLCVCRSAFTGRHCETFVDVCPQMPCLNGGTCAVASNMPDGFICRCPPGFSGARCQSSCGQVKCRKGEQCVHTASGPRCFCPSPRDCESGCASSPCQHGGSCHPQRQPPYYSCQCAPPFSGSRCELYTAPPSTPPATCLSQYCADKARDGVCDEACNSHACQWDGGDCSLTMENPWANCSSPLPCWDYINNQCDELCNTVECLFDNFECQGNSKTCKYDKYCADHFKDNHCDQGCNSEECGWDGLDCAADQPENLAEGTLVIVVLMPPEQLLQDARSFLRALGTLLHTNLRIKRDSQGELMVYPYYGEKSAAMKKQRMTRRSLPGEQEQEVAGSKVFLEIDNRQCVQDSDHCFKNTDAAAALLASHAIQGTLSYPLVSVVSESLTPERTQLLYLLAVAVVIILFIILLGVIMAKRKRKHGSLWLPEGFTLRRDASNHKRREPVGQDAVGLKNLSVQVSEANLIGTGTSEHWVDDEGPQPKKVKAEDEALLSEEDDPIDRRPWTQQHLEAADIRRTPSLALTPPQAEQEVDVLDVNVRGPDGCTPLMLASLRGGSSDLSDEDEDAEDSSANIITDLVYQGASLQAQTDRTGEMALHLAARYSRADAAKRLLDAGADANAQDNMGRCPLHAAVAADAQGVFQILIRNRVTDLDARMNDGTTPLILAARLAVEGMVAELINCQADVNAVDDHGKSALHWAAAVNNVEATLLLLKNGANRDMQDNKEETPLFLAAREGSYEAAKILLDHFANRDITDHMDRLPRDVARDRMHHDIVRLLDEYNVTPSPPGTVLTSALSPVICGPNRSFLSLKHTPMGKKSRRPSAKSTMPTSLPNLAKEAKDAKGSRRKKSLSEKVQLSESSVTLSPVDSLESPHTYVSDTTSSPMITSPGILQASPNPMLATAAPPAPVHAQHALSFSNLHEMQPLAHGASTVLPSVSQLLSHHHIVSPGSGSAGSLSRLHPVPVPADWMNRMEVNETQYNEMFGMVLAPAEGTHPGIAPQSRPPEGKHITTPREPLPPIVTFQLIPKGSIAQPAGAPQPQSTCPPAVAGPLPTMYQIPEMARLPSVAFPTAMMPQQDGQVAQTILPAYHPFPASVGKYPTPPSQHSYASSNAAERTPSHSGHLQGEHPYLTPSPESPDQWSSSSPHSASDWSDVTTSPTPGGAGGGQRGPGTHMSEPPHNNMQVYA

[6] = target: Pro-neuregulin-1, membrane-bound isoform (Homo sapiens) (UniProt Q02297); experiment: NRG1 binders on small-molecule microarrays, primary screen, psychiatric disease protein project, biochemical, small-molecule microarray, fluorescence 635/667 (AID 1075); details: NRG1 binding, 635 nm fluorescence, higher = more signal;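 further: score combines 667 nm spot fluorescence with signal to noise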
Chain of Pro-neuregulin-1, membrane-bound isoform (Homo sapiens) (Q02297 whole entry, looked up, the tested form may be a part, canonical isoform): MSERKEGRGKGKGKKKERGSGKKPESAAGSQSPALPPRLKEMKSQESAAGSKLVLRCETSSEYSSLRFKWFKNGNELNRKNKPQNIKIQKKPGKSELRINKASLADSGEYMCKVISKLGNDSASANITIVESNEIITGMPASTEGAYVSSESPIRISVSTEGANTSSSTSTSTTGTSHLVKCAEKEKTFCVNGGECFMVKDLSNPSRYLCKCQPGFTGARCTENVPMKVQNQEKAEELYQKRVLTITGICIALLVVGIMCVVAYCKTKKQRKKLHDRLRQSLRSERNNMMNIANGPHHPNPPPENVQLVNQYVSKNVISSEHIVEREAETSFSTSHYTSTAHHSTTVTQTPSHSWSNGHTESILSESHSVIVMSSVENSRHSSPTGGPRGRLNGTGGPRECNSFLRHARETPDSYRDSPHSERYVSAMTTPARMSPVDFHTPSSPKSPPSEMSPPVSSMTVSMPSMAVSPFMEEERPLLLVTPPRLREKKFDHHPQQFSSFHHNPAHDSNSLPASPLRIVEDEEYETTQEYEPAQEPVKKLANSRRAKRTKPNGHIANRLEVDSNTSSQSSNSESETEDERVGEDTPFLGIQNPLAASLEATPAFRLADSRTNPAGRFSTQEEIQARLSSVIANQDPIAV

[7] = test system: Neuregulin-1 EGF-like domain; experiment: binders of neuregulin-1 EGF-like domain, primary screen, biochemical, small-molecule microarray, 635 nm fluorescence (AID 1081); details: small-molecule microarray binding, higher = more signal;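 further: binding of the protein to compounds printed on small-molecule microarray slides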
[8] = FRG1 promoter luciferase signal modulators, primary screen, FRG1 inhibition for FSHD, cell-based, C2C12 myotubes, firefly/Renilla luciferase, luminescence (AID 1084); details: higher = more signal, called active from +8 up or from −8 down
[9] = binders of probe aFST on microarray, primary screen, stem cell growth factor project, biochemical, small-molecule microarray, fluorescence 635/667 (AID 1086); details: higher = more signal;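 further: score merges 667 nm fluorescence with signal-to-noise of each printed compound spot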
[10] = binders of probe aHhip on microarray, primary screen, stem cell growth factor project, biochemical, small-molecule microarray, fluorescence 635/667 (AID 1087); details: higher = more signal;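 further: score merges spot fluorescence at 667nm with spot signal to noise ratio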

Row | SMILES | composite z-score [1] | composite z-score [2] | composite z-score [3] | composite z-score [4] | composite z-score [5] | composite z-score [6] | composite z-score [7] | z-score [8] | composite z-score [9] | composite z-score [10]
1 | C[N+](C)(C)CCCCCCNC(=O)[C@@H]1C[C@@H]2C(=O)N3CCC[C@H]3C(=O)N2[C@@H]1c1ccc(O)cc1 | -0.138 | 1.74 | -0.0788 | 0.571 | 0.43 | 0.317 | 1.34 | 3.36 (inactive) | 0.648 | 0.21
2 | COC(=O)c1c(CC[C@@H](CO)NC(=O)N[C@@H](C)Cn2cc(-c3ccccn3)nn2)oc(C(C)=O)c1C(=O)OC | -0.291 | 0.334 | -0.076 | 0.384 | -0.127 | 1.66 | 1.29 | 0.224 (inactive) | -0.205 | -0.0237
3 | CN(C)C(=O)[C@@]1(Cc2ccccc2CN=[N+]=[N-])N=C(c2ccc(OCCCO)cc2)O[C@H]1c1ccccc1N=[N+]=[N-] | 0.388 | 0.021 | 0.0362 | 1.2 | 1.55 | 1.88 | 1.25 | -1.34 (inactive) | 1.44 | 0.0071
4 | Cc1ccc(S[C@]2(C(=O)NCc3ccccc3)CC(=O)N(C3CCCCC3)[C@@H]2c2ccc(CO)cc2I)cc1 | 1.27 | -0.0582 | 0.11 | 0.339 | 0.553 | 1.17 | 1.19 | -2.84 (inactive) | 0.455 | -0.132
5 | COc1cc(NN2C(C(O)c3ccco3)C=CC3C(=O)N(C)C(=O)C32)cc(OC)c1OC (stereo not given) | 0.256 | 0.504 | 0.083 | 0.27 | 0.578 | 1.4 | 1.38 | -0.389 (inactive) | 0.775 | 0.837
6 | COC(=O)c1c(CC[C@@H](CO)NC(=O)N2CCC[C@H]2Cn2cc(C3(O)CCCCC3)nn2)oc(C(C)=O)c1C(=O)OC | -0.522 | 0.831 | -0.142 | 0.439 | 0.495 | 1.11 | 1.19 | -0.199 (inactive) | 0.0512 | -0.201
7 | O=C(O)[C@@H]1[C@@H]2C(=O)N(c3ccccc3)C(=O)[C@@H]2C[C@@H]1Sc1ccccc1 | 0.305 | -0.534 | -0.0833 | 0.105 | -0.0593 | -0.141 | 0.695 | 1.06 (inactive) | -0.377 | 0.0505
8 | CCCC[C@@H](O)C1=C(COC)C[C@H]2C(=O)N(C)C(=O)[C@H]2[C@H]1CO | -0.439 | 0.131 | -0.176 | 0.466 | -0.02 | -0.321 | -0.282 | -1.21 (inactive) | 0.0794 | -0.16
9 | CC(C)N1C(=O)C[C@@](C(=O)NC2CC2)(c2ccc([N+](=O)[O-])cc2)[C@H]1c1ccc(CO)cc1 | 0.632 | 0.387 | -0.111 | 0.173 | -0.551 | 1.75 | 1.35 | 0.74 (inactive) | -0.551 | -0.0994
10 | COC(=O)[C@@]1(Cc2ccc(OC)cc2)[C@H]2c3cc(C(=O)N(C)C)n(Cc4ccc(C)o4)c3C[C@H]2CN1C(=O)c1ccccc1 | 0.429 | -0.342 | 0.0807 | 0.423 | 1.61 | 1.85 | 1.24 | -0.472 (inactive) | 1.16 | 1.48
11 | COC(=O)[C@@]1(Cc2ccc(OC)cc2)[C@H]2c3cc(C(=O)N4CCCC4)n(CCc4c[nH]c5ccc(O)cc45)c3C[C@H]2CN1C(=O)c1ccccc1 | 0.77 | 0.0885 | 0.155 | 0.897 | 1.7 | 1.44 | 1.37 | 0.829 (inactive) | 1.46 | -0.374
12 | C=CCNC(=O)[C@@H]1[C@H]2C(=O)O[C@H](c3ccccc3)[C@H](c3ccccc3)N2[C@H](c2ccccc2OCCO)[C@@]12C(=O)Nc1ccc(C#CCC(C(=O)OC)C(=O)OC)cc12 | -0.44 | 0.491 | -0.116 | 0.422 | 0.894 | 1.39 | 1.28 | 1.1 (inactive) | -0.437 | -0.347
13 | CCCCCN1CC=CC23O[C@@H]4/C=C\CCC(C)OC(=O)C4[C@H]2C(=O)N(C(CO)C(C)C)[C@@H]3C1=O (stereo not given in full) | -1.2 | -0.456 | -0.245 | -0.246 | -0.406 | 1.21 | 1.38 | -0.23 (inactive) | -0.592 | -0.457
14 | CCCCCCCCCCC(O)C1C=CC2C(=O)N(c3ccccc3)C(=O)C2N1Nc1ccc(C#N)cc1 (stereo not given) | 0.356 | 0.179 | -0.0262 | 0.696 | 1.18 | 1.73 | 0.98 | 1.05 (inactive) | 0.647 | 0.0626
15 | COc1ccccc1CN1C(=O)c2ccccc2[C@](Cc2ccccc2I)(C(=O)O)[C@@H]1c1ccc(CO)cc1 | -0.689 | 0.387 | 0.0043 | 1.01 | 1.51 | 1.36 | 1.27 | -1.49 (inactive) | -0.262 | 0.305
16 | C=CCNC(=O)[C@@H]1[C@H]2C(=O)O[C@H](c3ccccc3)[C@H](c3ccccc3)N2[C@H](c2ccccc2OCCO)[C@@]12C(=O)N(C(=O)OCCOC)c1ccc(C#CC3(O)CCCCCC3)cc12 | -0.249 | 0.356 | -0.0004 | 0.427 | 1.14 | 1.16 | 1.14 | -0.257 (inactive) | 0.771 | -0.0994
17 | COc1ccc(C#Cc2ccc3c(c2)[C@]2(C(=O)N3)[C@H](C(=O)O)[C@H]3C(=O)O[C@H](c4ccccc4)[C@H](c4ccccc4)N3[C@@H]2c2ccc(O)cc2)cc1 | 0.499 | 0.928 | -0.0557 | 0.221 | -0.0571 | 0.418 | 1.28 | 0.247 (inactive) | 0.105 | -0.134
18 | CCOC(=O)C[C@H]1[C@H](OC(=O)c2cc3ccccc3oc2=O)[C@@H](NC(=O)c2ccccc2)c2cc(OCCCO)ccc2N1C(=O)c1ccccc1 | -0.319 | 0.524 | -0.105 | 0.462 | 1.17 | 0.0287 | 0.819 | 1.57 (inactive) | 0.349 | -0.199
19 | CCOC(=O)[C@@H]1CCCCN1C(=O)C(=O)OC | 0.0188 | 0.188 | -0.0593 | 0.453 | 0.0842 | -0.0734 | 0.33 | 0.148 (inactive) | 0.115 | -0.342
20 | CC(C)[Si](C#C[Si](C(C)C)(C(C)C)C(C)C)(O[C@H](c1ccccc1)c1cn(Cc2ccccc2)nn1)C(C)C | -0.353 | 0.213 | -0.1 | 0.311 | 0.615 | -0.16 | 0.928 | 0.133 (inactive) | 0.276 | 0.0808
21 | NC(=O)[C@@]1(Cc2ccccc2)COC(c2ccc(OCCCO)cc2)=N1 | 0.634 | 0.758 | -0.0594 | -0.281 | 0.29 | 1.37 | 1.16 | 1.47 (inactive) | 0.252 | -0.0684
22 | COC(=O)C1=CC(CCCO)=CC(c2cccs2)N(C)C=C1C(=O)OC (stereo not given) | 0.0256 | -0.106 | -0.0737 | -0.379 | -0.324 | 1.08 | 1.33 | -0.656 (inactive) | -0.0824 | -0.0994
23 | COc1ccc([Si](C)(C)[C@@H]2[C@@H](CCO)O[C@]3(C(=O)N(Cc4ccccc4)c4ccc(N5CCOC5=O)cc43)[C@H]2C)cc1 | -0.142 | 0.682 | -0.0346 | 0.65 | 0.545 | 0.69 | 0.951 | -4.48 (inactive) | 0.152 | -0.226
